The structures appear in SMILES notation. Screen size: about 390,000 compounds; about 360 (0.092%) were called active. Calls follow the shape of the dose curve; as a rule, active = well fitted inhibition curve with a large enough effect; inconclusive = small, poorly fitted or top-dose-only effect; inactive = no such curve, though single readings can be large or run the other way. The list comes from a sample in which actives are over-represented; it also holds similar structures and randomly drawn compounds. A call without a number means that no potency is given here.
Potency is read from the fitted curve at half-maximal effect.

This assay deals with Isocitrate dehydrogenase [NADP] cytoplasmic (Homo sapiens) (UniProt O75874). Put plainly: qHTS for Inhibitors of mutant isocitrate dehydrogenase 1 (IDH1): qHTS. Also: nearly all actives have a fitted effect of over 65% in size. The following applies: IDH1-R132H enzyme, NADPH consumption, diaphorase/resazurin fluorescence; series mostly up to 76.6 µM. The procedure, abridged: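 IDH1-R132H (0.5 ug/mL) preincubated 30 min with compound, then NADPH (0.016 mM) and alpha-KG (2 mM) added; 80 min at RT, pH 7.5. Remaining NADPH coupled via diaphorase/resazurin to fluorescence (540/590 nm); concentration-response curves normalized to no-enzyme control.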
Isocitrate dehydrogenase [NADP] cytoplasmic (Homo sapiens), sequence (O75874 whole entry R132H, stated change not applied): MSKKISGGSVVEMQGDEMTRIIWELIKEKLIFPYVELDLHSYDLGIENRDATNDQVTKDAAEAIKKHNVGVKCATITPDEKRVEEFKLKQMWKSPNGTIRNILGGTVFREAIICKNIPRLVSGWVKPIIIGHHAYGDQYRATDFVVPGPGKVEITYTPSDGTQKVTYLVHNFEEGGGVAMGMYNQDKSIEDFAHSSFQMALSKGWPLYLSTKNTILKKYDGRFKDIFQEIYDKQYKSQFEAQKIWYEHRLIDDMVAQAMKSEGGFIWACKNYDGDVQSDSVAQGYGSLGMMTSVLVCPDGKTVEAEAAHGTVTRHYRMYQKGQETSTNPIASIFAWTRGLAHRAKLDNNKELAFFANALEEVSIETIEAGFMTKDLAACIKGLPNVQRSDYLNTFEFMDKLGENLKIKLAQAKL
A general note: In qHTS, concentration-response curves come from the screen itself.
For the compound `CSc1ccc(C2c3c(oc4ccccc4c3=O)C(=O)N2CCCN2CCOCC2)cc1` (configuration not stated), the Potency result was “inactive”. As to `CC1CN(C(=O)N2CCC(C(=O)NCc3cccs3)CC2)c2ccccc2O1` (configuration not stated), the Potency result is “inactive”. For `Cc1nc2sc(C)c(C)n2c(=O)c1S(=O)(=O)NCCc1ccc(Cl)cc1` the value was “inactive”; for `Cc1ccc(-c2ccc(CCC(=O)O)n2-c2ccc(C(N)=O)cc2)cc1`, “inactive”; for `CCOc1ccc(S(=O)(=O)N(CC(=O)NCCSCc2ccc(C)cc2)c2ccccc2)cc1`, “inactive”. For `CN(CC(=O)Nc1cccc(C(F)(F)F)c1)S(=O)(=O)c1cccs1`, the Potency result is “inactive”. In the case of `Cc1nn(-c2nc(-c3ccccc3)cc(C(F)(F)F)n2)c(C)c1Cl` it was “inactive”; in that of `Cc1nn(-c2ccc(N3CCCCC3)nn2)c(C)c1CCC(=O)NCc1ccccc1F`, “inactive”.

In the case of `CC(C)NC(=O)c1nn(-c2ccccc2F)nc1CO`, the Potency result is “inactive”. For the compound `CCOC(=O)c1cccc(NC(=O)Cn2cnc3nc4c(cc3c2=O)CCCC4)c1`, the Potency result is “inactive”. For `COc1ccc(S(=O)(=O)NCc2cccn2Cc2cccc(C)c2)cc1` the value was “inactive”. As to `O=C(Nc1c(-c2ccc(F)cc2)nc2ccccn12)c1cccc(F)c1`, the Potency entry is “inactive”. Regarding `O=S(=O)(c1ccc(Br)cc1)c1nnn2c1nc(N1CCOCC1)c1sccc12`, the Potency entry is “inactive”. Turning to `O=C(NC(Nc1nc2ccc([N+](=O)[O-])cc2s1)(C(F)(F)F)C(F)(F)F)c1ccccc1`, the Potency was 9.27 µM (active). `CCCCc1nn2c(=O)cc(COC(=O)c3ccccc3NC(=O)C(C)(C)C)nc2s1`: the Potency entry was “inactive”. In the case of `COc1ccc(CNC(=O)CCc2c(C)nn(-c3ccc(N4CCCC4)nn3)c2C)cc1` it was “inactive”. In the case of `CCOc1ccc(CNC(=O)Cn2cc3c(n2)-c2c(oc(C(=O)N4CCCC4)c2C)CC3)cc1` it was “inactive”.

Consider `CCc1ccc(N(CC)C(=O)CCn2cnc3onc(-c4ccc(F)cc4)c3c2=O)cc1`, for which the Potency entry is “inactive”. Consider `Cc1noc(/C=C/N(C)C)c1S(=O)(=O)N1CCCC(C(=O)Nc2cccc(F)c2)C1` (configuration not stated), for which the Potency result is “inactive”. For `O=C(/C=C/c1ccccc1)Nc1cc(-c2nc3cc(Cl)ccc3o2)ccc1Cl` the value was “inactive”. Regarding `Cc1ccc2nc(/C(C#N)=C/c3ccc(-c4ccc(C(=O)OC(C)C)cc4)o3)[nH]c2c1`, the Potency entry is “inactive”. Consider `CC(C)c1ccc(Cn2c(COc3ccccc3)nc3ccccc32)cc1`, for which the Potency result is “inactive”.

Take `CCOc1cccc(NC(=O)c2ccc(F)c(S(=O)(=O)N(CC)c3cccc(C)c3)c2)c1`: the Potency result was “inactive”.

Take `CCn1c(=O)cc(OCC(=O)Nc2cc(Cl)c(OC)cc2OC)c2ccccc21`: the Potency entry was “inactive”. For the compound `COc1ccc(NC(=O)CSc2nccn2Cc2ccc3c(c2)OCO3)cc1`, the Potency entry was “inactive”. `O=C(C1CC1)N1CCc2cc(Br)cc(S(=O)(=O)N3CCN(c4ccccc4F)CC3)c21`: the Potency entry is “inactive”. For `Cc1ccc2nc(-c3ccc(C)c(NC(=O)Cc4ccccc4)c3)oc2c1` the value was “inactive”.
